The panel holds about 83,000 compounds, 20% with a hit somewhere; the sample as a whole holds those more often.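 Results are percent growth after 48 hours of single-concentration exposure. 100 means growth as in untreated cells, lower positive values show inhibition; negative values down to -100 show cell death.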 Activity calls are given as the source filed them. Rule for the calls: active = growth percent below 10; inactive = the rest.
Tests used:
Assay in all cases: NCI-60 one-dose screen, 48 h (100 = growth as untreated, 0 = no growth, -100 = all killed)
Conditions in all cases: 10 µM unless noted
HCT-15 colon = system: HCT-15 colon
HT29 colon = system: HT29 colon
SNB-75 CNS = system: SNB-75 CNS
SNB-19 CNS = system: SNB-19 CNS
U251 CNS = system: U251 CNS
PC-3 prostate = system: PC-3 prostate
SK-MEL-5 melanoma = system: SK-MEL-5 melanoma
UACC-62 melanoma = system: UACC-62 melanoma
LOX IMVI melanoma = system: LOX IMVI melanoma
SK-MEL-28 melanoma = system: SK-MEL-28 melanoma

Measured: growth

C=CC(C)(O)CC/C=C(\CO)C(=O)OC1C(C)OC(O[C@](C)(C=C)CC/C=C(\CO)C(=O)O[C@H]2C[C@@]3(C(=O)OC4OC(CO)C(O)C(O)C4OC4OC(C)C(OC5OC(CO)C(O)C5O)C(OC5OC(CO)C(O)C(O)C5O)C4O)C(CC2(C)C)C2=CCC4[C@@]5(C)CC[C@H](OC6OC(COC7OC(C)C(O)C(O)C7OC7OCC(O)C(O)C7O)C(O)C(O)C6NC(C)=O)C(C)(C)C5CC[C@@]4(C)[C@]2(C)C[C@H]3O)C(O)C1O (stereo not given in full)
active: SNB-75 CNS -34.9% | SNB-19 CNS -54.1% | U251 CNS -84.5% | PC-3 prostate -68.9% | UACC-62 melanoma -11% | LOX IMVI melanoma -36.7% | SK-MEL-28 melanoma -90.3%
inactive: HCT-15 colon 66.3% | HT29 colon 21.5% | SK-MEL-5 melanoma 74.6%

N#Cc1c(Nc2ccc(F)cc2)n[nH]c1-c1cccs1
inactive: HCT-15 colon 97.7% | HT29 colon 114% | SNB-75 CNS 85.6% | SNB-19 CNS 85.6% | U251 CNS 102% | PC-3 prostate 95.7% | SK-MEL-5 melanoma 97.1% | UACC-62 melanoma 76.9% | LOX IMVI melanoma 95.1% | SK-MEL-28 melanoma 105%

Nc1ncnc2c1c(-c1ccc(Oc3ccccc3)cc1)nn2CC1SSCC1O (stereo not given)
active: SK-MEL-5 melanoma -42.9% | UACC-62 melanoma -76.1% | SK-MEL-28 melanoma 2.15%
inactive: HCT-15 colon 65.3% | HT29 colon 39.2% | SNB-75 CNS 43.5% | SNB-19 CNS 45.5% | U251 CNS 39.7% | PC-3 prostate 61.7% | LOX IMVI melanoma 19.2%

O=C(N/N=C/c1ccc(O)cc1O)c1ccc(Nc2ccnc(C(F)(F)F)c2)cc1
inactive: HCT-15 colon 39.7% | HT29 colon 58.6% | SNB-75 CNS 62.2% | SNB-19 CNS 32% | U251 CNS 24.6% | PC-3 prostate 50.2% | SK-MEL-5 melanoma 20.7% | UACC-62 melanoma 11.7% | LOX IMVI melanoma 12.9% | SK-MEL-28 melanoma 60.7%

Cc1ccc2nc(Cl)c(Cn3nnnc3SCc3ccccc3)cc2c1
inactive: HCT-15 colon 90.7% | HT29 colon 101% | SNB-75 CNS 93.4% | SNB-19 CNS 98.8% | U251 CNS 95.8% | PC-3 prostate 90.4% | SK-MEL-5 melanoma 93% | UACC-62 melanoma 83.7% | LOX IMVI melanoma 86.7% | SK-MEL-28 melanoma 107%

Cc1[nH]c(/C=C/C(=O)c2ccc(C(F)(F)F)c(F)c2)c(C)c1C(=O)NCC(C)C
inactive: HCT-15 colon 93.8% | HT29 colon 102% | SNB-75 CNS 89.4% | SNB-19 CNS 92.2% | U251 CNS 100% | PC-3 prostate 103% | SK-MEL-5 melanoma 99.8% | UACC-62 melanoma 96.6% | LOX IMVI melanoma 90.5% | SK-MEL-28 melanoma 106%

CN1CCN(c2ccc(NC(=O)c3cncnc3Nc3ccc4c(ccn4Cc4cccc(F)c4)c3)cc2)CC1
inactive: SNB-75 CNS 67.4% | SNB-19 CNS 77.7% | PC-3 prostate 66.2% | SK-MEL-5 melanoma 59.6% | UACC-62 melanoma 54.3%
active: HCT-15 colon -6.2% | HT29 colon -39.8% | U251 CNS 6.24% | LOX IMVI melanoma -80.9% | SK-MEL-28 melanoma -85.2%

Cc1cc(N2CCN(C)CC2)nc(NCc2cc(Nc3ccnc4cc(Cl)ccc34)ccc2F)n1
active: HCT-15 colon -17.6% | HT29 colon -56.1% | U251 CNS -51.3% | SK-MEL-5 melanoma -98% | UACC-62 melanoma -59.1% | LOX IMVI melanoma -70.1% | SK-MEL-28 melanoma -75.4%
inactive: SNB-75 CNS 21.2% | SNB-19 CNS 34.3% | PC-3 prostate 28.6%

CC(C)(C)c1cc(C=Nc2cccc(C(F)(F)F)c2)c(O)c(C(C)(C)C)c1
inactive: HCT-15 colon 83.7% | HT29 colon 81% | SNB-75 CNS 83.6% | SNB-19 CNS 93.9% | U251 CNS 77.6% | PC-3 prostate 80.2% | SK-MEL-5 melanoma 99.9% | UACC-62 melanoma 101% | LOX IMVI melanoma 101% | SK-MEL-28 melanoma 107%

COc1ccc(-c2cc(C(=O)N3N=C(c4ccc(N)cc4)CC3c3ccccc3)c3ccccc3n2)cc1 (stereo not given)
active: SNB-75 CNS -1.79%
inactive: HCT-15 colon 24.6% | HT29 colon 10.3% | SNB-19 CNS 47.8% | U251 CNS 36.9% | PC-3 prostate 32.5% | SK-MEL-5 melanoma 36.2% | UACC-62 melanoma 40.3% | LOX IMVI melanoma 39.7% | SK-MEL-28 melanoma 53.1%

Cc1c2cc[nH]c(=O)c2c(C)c2c1[nH]c1ccc(OC(=O)c3ccccc3)cc12
active: SK-MEL-5 melanoma -26.9%
inactive: HCT-15 colon 27.9% | HT29 colon 34.1% | SNB-75 CNS 39.9% | SNB-19 CNS 45% | U251 CNS 29.2% | PC-3 prostate 35.9% | UACC-62 melanoma 28.5% | LOX IMVI melanoma 13.7% | SK-MEL-28 melanoma 25.2%

NS(=O)(=O)c1ccc(N/C=C/C(=O)c2cc3ccccc3oc2=O)cc1
inactive: HCT-15 colon 93.5% | HT29 colon 108% | SNB-75 CNS 76.1% | SNB-19 CNS 103% | U251 CNS 97.2% | PC-3 prostate 93.7% | SK-MEL-5 melanoma 92.6% | UACC-62 melanoma 93.7% | LOX IMVI melanoma 93% | SK-MEL-28 melanoma 111%

O=C1NC(=Nc2ccc(O)cc2)S/C1=C\c1cccs1
active: SNB-75 CNS -12.7% | PC-3 prostate -1.89%
inactive: HCT-15 colon 20.9% | HT29 colon 89.7% | SNB-19 CNS 32.4% | U251 CNS 25.2% | SK-MEL-5 melanoma 47.8% | UACC-62 melanoma 46.1% | LOX IMVI melanoma 32.1% | SK-MEL-28 melanoma 75.6%

COc1cc2oc(-c3cccc(NC(=O)c4ccc5c(c4)OCO5)c3)cc(=O)c2c(OC)c1OC
inactive: HCT-15 colon 32.1% | HT29 colon 29.4% | SNB-75 CNS 67.4% | SNB-19 CNS 45.6% | U251 CNS 32.5% | SK-MEL-5 melanoma 16.4% | UACC-62 melanoma 50% | LOX IMVI melanoma 39.5% | SK-MEL-28 melanoma 55.1%
active: PC-3 prostate -12%

N#Cc1c(-c2cccc([N+](=O)[O-])c2)cc(-c2ccc(Nc3nc(Nc4ccc(F)cc4)nc(Nc4ccc(F)cc4)n3)cc2)nc1N
inactive: HCT-15 colon 103% | HT29 colon 113% | SNB-75 CNS 102% | SNB-19 CNS 104% | U251 CNS 110% | PC-3 prostate 92% | SK-MEL-5 melanoma 84.4% | UACC-62 melanoma 110% | LOX IMVI melanoma 97.9% | SK-MEL-28 melanoma 114%

Fc1ccc2c(c1)c(-c1nc(-c3c[nH]c4ncccc34)cs1)cn2CCCN1CCOCC1
inactive: HCT-15 colon 24.5% | HT29 colon 12.9% | SNB-75 CNS 41.2% | SNB-19 CNS 62.7% | U251 CNS 30.4% | PC-3 prostate 31.9% | SK-MEL-5 melanoma 43.7% | UACC-62 melanoma 69.5% | LOX IMVI melanoma 33.1% | SK-MEL-28 melanoma 75.4%

COc1cc(C2Cc3ncccc3-c3[nH]c(=O)c4cccnc4c32)cc(OC)c1OC (stereo not given)
active: HT29 colon 0.572%
inactive: HCT-15 colon 16.9% | SNB-75 CNS 41.1% | SNB-19 CNS 29.2% | U251 CNS 15.8% | PC-3 prostate 21.8% | SK-MEL-5 melanoma 18.6% | UACC-62 melanoma 28.2% | LOX IMVI melanoma 29.2% | SK-MEL-28 melanoma 66.4%

COc1cc(-c2cc(-c3ccc(Nc4ncnc5cc(Cl)ccc45)cc3)nc(N3CCN(C)CC3)n2)cc(OC)c1OC
inactive: HCT-15 colon 64.4% | HT29 colon 81.7% | SNB-75 CNS 49.5% | SNB-19 CNS 102% | U251 CNS 106% | PC-3 prostate 82.2% | SK-MEL-5 melanoma 74.5% | UACC-62 melanoma 97% | LOX IMVI melanoma 86.2% | SK-MEL-28 melanoma 86.6%

N#CC(C#N)N=Nc1ccc(Cl)cc1Cl
inactive: HCT-15 colon 85% | HT29 colon 81.8% | SNB-75 CNS 89.3% | SNB-19 CNS 102% | U251 CNS 106% | PC-3 prostate 78.7% | SK-MEL-5 melanoma 99.8% | UACC-62 melanoma 69.6% | LOX IMVI melanoma 94.8% | SK-MEL-28 melanoma 70.3%

CCN(CCO)CC(C)Nc1ccc([N+](=O)[O-])c2sc3ccccc3c(=O)c12 (stereo not given)
inactive: HCT-15 colon 27.2% | HT29 colon 11.3% | SNB-75 CNS 36.4% | SNB-19 CNS 43.2% | U251 CNS 26.7% | PC-3 prostate 28.3% | SK-MEL-5 melanoma 12.3% | UACC-62 melanoma 29.8% | LOX IMVI melanoma 16.2% | SK-MEL-28 melanoma 44.4%

CC(C)C[C@@H](C(=O)N[C@H](C(=O)OC1CCCC1)c1ccccc1)[C@H](O)C(=O)NO
inactive: HCT-15 colon 58.4% | HT29 colon 58% | SNB-75 CNS 101% | SNB-19 CNS 76.2% | U251 CNS 45.7% | PC-3 prostate 49.6% | SK-MEL-5 melanoma 59.8% | UACC-62 melanoma 68.8% | LOX IMVI melanoma 54.2% | SK-MEL-28 melanoma 63.2%

COc1ccc2c(c1)c(-c1nonc1-c1cn(C)c3ccc(OC)cc13)cn2C
inactive: HCT-15 colon 25.4% | HT29 colon 13.1% | SNB-75 CNS 24% | SNB-19 CNS 36.8% | U251 CNS 33.7% | PC-3 prostate 50.1% | SK-MEL-5 melanoma 38% | UACC-62 melanoma 26.3% | LOX IMVI melanoma 39.7% | SK-MEL-28 melanoma 60.8%

O=C(O)CCCn1c(SCc2c(Cl)cccc2Cl)nc2ccsc2c1=O
inactive: HCT-15 colon 30.7% | SNB-19 CNS 31% | U251 CNS 18.1% | PC-3 prostate 14.5% | SK-MEL-5 melanoma 16.8% | UACC-62 melanoma 28.3% | LOX IMVI melanoma 28% | SK-MEL-28 melanoma 57.6%
active: HT29 colon 4.21% | SNB-75 CNS -13.8%

N=C(N)SCc1cccc2c(CSC(=N)N)cccc12
inactive: HCT-15 colon 108% | HT29 colon 108% | SNB-75 CNS 91.7% | SNB-19 CNS 93.5% | U251 CNS 89.2% | PC-3 prostate 97.4% | SK-MEL-5 melanoma 109% | UACC-62 melanoma 96.6% | LOX IMVI melanoma 97.7% | SK-MEL-28 melanoma 109%

CN1C(=O)N(C)C2C1NC(=S)N2/N=C/C=C/c1ccccc1[N+](=O)[O-] (stereo not given)
active: HT29 colon 2.85% | SNB-75 CNS -5.19%
inactive: HCT-15 colon 29% | SNB-19 CNS 37% | U251 CNS 20.2% | PC-3 prostate 17.3% | SK-MEL-5 melanoma 11.8% | UACC-62 melanoma 26.4% | LOX IMVI melanoma 31.6% | SK-MEL-28 melanoma 56.7%

CCCCC(=O)Nc1ncc(Cc2ccccc2Cl)s1
inactive: HCT-15 colon 24.8% | HT29 colon 11% | SNB-75 CNS 25.3% | SNB-19 CNS 48.7% | U251 CNS 32% | PC-3 prostate 68.8% | SK-MEL-5 melanoma 37.6% | UACC-62 melanoma 32.4% | LOX IMVI melanoma 40.2% | SK-MEL-28 melanoma 57.7%

— PubChem BioAssay (NCI)
